Compound activity (PubChem)
Compounds with a hit are over-represented: about 3.1% of the library has one in this group of screens.
PLK1 PBD block = inhibitors of human PLK1 polo-box domain binding | P53350 | Plk1 PBD binding of FITC phosphopeptide, fluorescence polarization | Potency, µM, without a hit: max response, negative = inhibition, most hits filed as inhibitors | 360,000 compounds, 2.8% hits | AID 720504; note: potency is the fitted concentration of half-maximal effect; series mostly up to about 57 µM; % is set by controls: 0 for no effect and ±100 for the full control effect; nearly all actives have a fitted effect of over 65% in size
TSG101-PTAP inh = blocks PTAP/TSG101 interaction to inhibit HIV-1 budding; AID 493005; 340,000 tested, under 10 active; Fluorescence polarization, FITC-PTAP peptide / Tsg101 binding; Potency, µM (series often up to 115 µM), for the others: top-dose activity change, negative = inhibition, actives largely listed as inhibitors; Q99816; active = well fitted inhibition curve with a large enough effect in the main read-out, with a control signal flat, not every such curve was filed as active; inconclusive = small, poorly fitted or top-dose-only effect, or effect the other way, or a change in a side signal; inactive = no such curve, though single readings can be large or run the other way; note: potency is the fitted concentration of half-maximal effect; % of control where 0% means no effect
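Compounds were pin-transferred onto Tsg101 binding domain (10 uM final) in HEPES pH 7.5 buffer, then FITC-PTAP peptide was added at 50 nM final. After 20 min at RT, polarization reported peptide displacement across a qHTS concentration series.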
VDR inhibitor = inhibitors of human vitamin D receptor. P11473. VDR-SRC2-3 peptide fluorescence polarization, 2 h. Potency, µM, for inactives: max response, negative = inhibition, usual class: inhibitors. 400,000 compounds, 0.93% hits; note: potency is the fitted concentration of half-maximal effect; % is set by controls: 0 for no effect and ±100 for the full control effect
Target sequence (P11473 whole entry, looked up): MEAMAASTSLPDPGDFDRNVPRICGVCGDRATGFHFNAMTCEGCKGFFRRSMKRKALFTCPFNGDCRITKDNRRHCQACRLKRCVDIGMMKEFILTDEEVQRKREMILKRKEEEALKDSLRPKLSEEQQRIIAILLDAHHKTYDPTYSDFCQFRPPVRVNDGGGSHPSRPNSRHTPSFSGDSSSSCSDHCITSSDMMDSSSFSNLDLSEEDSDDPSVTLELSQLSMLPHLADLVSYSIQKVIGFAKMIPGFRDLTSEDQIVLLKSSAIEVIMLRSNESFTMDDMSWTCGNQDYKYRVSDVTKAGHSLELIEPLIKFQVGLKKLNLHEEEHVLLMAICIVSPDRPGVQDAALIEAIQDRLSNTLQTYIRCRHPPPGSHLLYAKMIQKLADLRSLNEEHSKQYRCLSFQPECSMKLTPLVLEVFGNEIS
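Compounds are added to VDR with labelled SRC2-3 coactivator peptide and held 2 h at room temperature. Inhibition of the VDR–peptide interaction is then read as a change in fluorescence polarization.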
uPA generation = cell surface uPA generation inhibition. Potency, µM (doses to about 38.3 µM), for the others: top-dose activity change, negative = inhibition, usual class: inhibitors. cell surface uPA generation assay, qHTS. 330,000 compounds, 0.31% hits; active = well fitted inhibition curve with a large enough effect; inconclusive = small, poorly fitted or top-dose-only effect; inactive = no such curve, though single readings can be large or run the other way; tested in mouse RAW 264.7 cells; note: potency is the fitted concentration of half-maximal effect; % is set by controls: 0 for no effect and ±100 for the full control effect; nearly all actives have a fitted effect of over 55% in size
TSHR antagonist = antagonists of human thyroid stimulating hormone receptor | P16473 | TSHR-expressing cells, TSH-stimulated cAMP HTRF, 2 h; stronger effect = lower value | activity change, negative = inhibition, % at 11.5 µM | 330,000 compounds, 0.2% hits | AID 504810;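 active = activity change below a set negative limit, meaning inhibition stronger than a set level, cut at about -70% in these data; inconclusive = activity change between two set negative limits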; note: % is set by controls: 0 for no effect and ±100 for the full control effect
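TSHR-expressing cells, 200/well, pre-treated with compound, then stimulated with EC80 TSH (4nM final) for 2 hours at 37 deg C. cAMP measured by competitive HTRF: anti-cAMP cryptate antibody in lysis buffer plus cAMP-d2, read after 30 minutes at room temperature.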
* hit, by the source's call; ? = inconclusive; . = not tested or not shown; ! = a repeat was not active. Unless noted, calls come from the whole dose curve; as a rule, active = well fitted curve in the direction sought with a large enough effect; inconclusive = small, poorly fitted or top-dose-only effect, or another doubt; inactive = no such curve, though single readings can be large; an effect the other way counts as inactive or inconclusive.

SMILES	PLK1 PBD block	TSG101-PTAP inh	VDR inhibitor	uPA generation	TSHR antagonist
Oc1cccc(C=Nc2cccc3ccccc23)c1O	-11.4%	-3.4%	28.2µM*	-7.7%	-15.5
CNc1oc(Cc2ccccc2)nc1S(=O)(=O)c1ccccc1	2.67µM*	-3.9%	-24.8%	-0.1%	5.8
CCc1c(C)[nH]c2ccc(OC)cc2c1=S	13.4µM*	-4.6%	2.1%	0.7%	-5.2
O=C(CCCC(=O)NCc1ccc(F)cc1)NCc1ccc(F)cc1	23.8µM*	-4.3%	14.3%	0.8%	-6.4
COc1ccccc1OCC(=O)NCC1CCCN(C(=O)c2ccccc2SC)C1 (centres undefined)	3.36µM*	0.7%	?	-15.9%	-3.2
CC(C)Sc1nc(N)c2c3c(sc2n1)CN(C)CC3	26.7µM*	-0.8%	11.0%	-1.5%	10.1
CCOc1ccc(NC(=O)Cn2c(=O)n(CC3CCC(C(=O)NCCc4ccccc4)CC3)c(=O)c3ccccc32)cc1 (centres undefined)	.	.	-2.2%	.	.
C[C@@H]1CCCCO[C@H](CN(C)C(=O)Nc2cccc3ccccc23)[C@@H](C)CN([C@H](C)CO)C(=O)c2cc(NC(=O)c3ccccc3)ccc2O1	-1.6%	.	.	.	.
CCCCC[C@H](O)/C=C/[C@H]1OC(=O)C[C@H](O)[C@@H]1C/C=C\CCCC(=O)O	.	.	1.6%	.	.
COc1cccc(N2C(=O)c3ccncc3C2=O)c1	3.7%	-4.2%	2.0%	-2.2%	5.6
CC(=O)OCC1=C(C(=O)O)N2C(=O)C(NC(=O)c3ccc(COc4c(C)cccc4Cl)o3)C2SC1 (centres undefined)	-14.6%	-0.4%	15.8µM*	-3.5%	-4.5
CC1(OC(=O)c2ccc(Cl)nc2)C(=O)C=C2C=C(c3ccc(C#N)cc3)OC=C2C1=O (centres undefined)	.	.	89.1µM*!	.	.
O=C(CCn1cnnn1)Nc1ccc(Cl)cc1Cl	3.77µM*	-5.7%	-17.5%	-14.9%	-0.2
CC(C)OC(=O)CSc1nnc(-c2cnccn2)n1Cc1ccco1	-8.9%	-3.7%	-2.8%	8.9%	.
C=CCOC(=O)C(=O)/C=C/c1csc2ccccc12	?	-2.0%	44.7µM*	10.9%	12.8
Cn1cc(C(=O)Nc2ccc(Cl)c(Cl)c2)cn1	-4.8%	0.2%	14.1%	1.7%	.
COc1ccc(C(=O)CC2SC(N)=NC2=O)cc1 (centres undefined)	-19.3%	0.5%	10.2%	3.4%	2.5
O=C1CC(=O)N(Cc2ccco2)C(=O)N1	6.7µM*	-3.3%	?	0.9%	1.0
CCOc1ccc(CNC(=O)Cn2c(=O)c3cccn3c3ccc(F)cc32)cc1OC	.	.	-1.7%	.	.
Cc1ccccc1CN1C(=O)c2ccccc2Sc2ccc(C(=O)NC(C)c3ccccc3)cc21 (centres undefined)	.	.	-1.1%	.	.
Cc1cc(C)c(CN2CCC(N3CCC(C(=O)NCC4CCCO4)CC3)CC2)cc1C (centres undefined)	29.9µM*	-0.2%	?	-5.1%	-11.9
Cc1cc(NC(=O)CC(C)C)c(=O)n(Cc2c(F)cccc2Cl)c1	-16.0%	-4.8%	-24.8%	-3.7%	3.5
O=C(Nc1ccc(F)cc1F)c1cccc2c1C(=O)N(C1CCCCC1)C2	.	.	-17.8%	.	.
O=C1CCCCN1CC(=O)N1CCCC(Nc2ccc(F)c(F)c2)C1 (centres undefined)	21.2µM*	-0.7%	?	3.6%	9.8
CCOc1ccc(S(=O)(=O)n2c([N+](=O)[O-])cnc2C)c(C)c1C	3.6%	-2.4%	-3.3%	9.0%	5.1
SMILES	PLK1 PBD block	TSG101-PTAP inh	VDR inhibitor	uPA generation	TSHR antagonist
COCCNC(=O)C1(C)CCCN(CCC(=O)c2ccc(Br)cc2)C1 (centres undefined)	9.47µM*	.	.	.	.
COc1ccc(-c2cc3nc(C4CCN(C(=O)OC(C)(C)C)CC4)c(C(=O)Nc4cc(Cl)cc(Cl)c4)cn3n2)cc1	.	.	-6.5%	.	.
C(=Cc1cccnc1)c1ccncc1	0.2%	-7.9%	16.0%	-1.7%	.
O=[N+]([O-])c1ccc2[nH]c(=S)[nH]c2c1	26.7µM*	-5.7%	-9.1%	-2.2%	.
COC(=O)c1c(C)cc(OC)cc1O	.	.	11.4%	.	.
CC(C)(C)c1ccc(OCC(=O)Nc2c(C(=O)c3ccc(F)cc3)oc3ccccc23)cc1	.	.	-9.0%	.	.
COc1ccc(C(=O)N2CCCC(CNC(=O)c3ccccc3Cl)C2)o1 (centres undefined)	3.0%	-6.3%	?	7.1%	-4.3
COC(=O)N[C@H](C[N+](=O)[O-])C(C)(C)C	.	.	-0.1%	.	.
CCOc1cccc(C(=O)NC(=S)Nc2ccc(Cl)cc2C(=O)O)c1	5.32µM*	5.3%	?	3.4%	-6.2
CSc1ccccc1C(=O)C1CCCN(C(=O)CCc2cccnc2)C1 (centres undefined)	-24.7%	-0.8%	-13.2%	4.0%	-14.9
Cc1cccc(C)c1NC(=S)NC(=O)c1ccc(Br)o1	5.97µM*	-5.9%	?	-2.2%	18.2
N#C/C(=N\Nc1ccc(S(=O)(=O)N2CCCCCC2)cc1)C(N)=S	15µM*	-1.5%	?	0.2%	-47.6
Cc1ccc(C(=O)NN2C(=O)CSC2=S)cc1	-5.1%	-3.5%	-2.4%	-5.3%	1.1
O=C(CCc1nnc2ccc(N3CCC4(CC3)OCCO4)nn12)Nc1ccc(F)cc1	13.4µM*	0.0%	?	-0.4%	17.4
COc1ccc(/C=C2/C(=O)N(c3ccccc3)N=C2C)cc1OC	2.99µM*	-2.9%	-0.5%	-1.0%	1.4
COc1ccc(CNC(=O)CSc2nc3ccsc3c(=O)n2Cc2ccccc2Cl)cc1	.	.	-6.1%	.	.
O=C(CN1CCCC1)N/N=C/c1c(O)ccc2ccccc12	4.7%	-0.4%	-16.9%	5.01µM*	-3.1
COc1ccc(C)cc1NC(=O)CCS(=O)(=O)c1ccc2c(c1)CC(=O)N2C	.	.	2.9%	.	.
CC(=O)c1ccc(NC(=O)Cn2cnc(S(=O)(=O)N3CCOCC3)c2)cc1	1.5%	-1.5%	-3.6%	5.8%	21.2
COc1ccc(C(=O)Nc2sc3c(c2C(=O)O)CC(C)(C)OC3)cc1	1.1%	-1.6%	-11.6%	-13.9%	-12.1
COC(=O)c1cn(C(=O)c2cc(C)cc(C)c2)c2ccccc12	21.2µM*	-0.8%	-23.8%	3.7%	12.4
CN(C)c1ccc(/C=N/n2c(COc3ccccc3)n[nH]c2=S)cc1	10.6µM*	0.0%	-12.9%	-1.6%	11.8
CC(=O)C(=Nc1ccccc1Cl)NNc1ccc(Cl)cc1	-1.8%	-0.2%	44.7µM*	-3.7%	12.3
CN(C1CCCCC1)S(=O)(=O)c1cccc(C#N)c1	23.8µM*	-5.5%	-5.8%	-1.6%	11.7
CN(C)NC(=S)NC(=O)C12CC3CC(CC(C3)C1)C2	-10.9%	-2.4%	?	5.5%	8.7
Cc1ccc(C)c(S(=O)(=O)Nc2cc(SCC(=O)O)c(O)c3ccccc23)c1	1.5µM*	-0.2%	22.4µM*	-17.4%	1.8
CCOC(=O)C1CCN(C(c2ccccn2)c2c(C)[nH]c3ccccc23)CC1 (centres undefined)	11.9µM*	-4.7%	?	-4.2%	-8.6
